# Measurements as given in the supplement of paper PMC3545927.
# The other results are listed elsewhere or left out. The true hit rate is not given.
# B1: HC1420 (peptide)
# chain: CASKFGYGAKAGNASASA
# B2: HC362 (peptide)
# chain: CALAPGAKQNAGNASASA
# B3: HC2102 (peptide)
# chain: CAVVCCSMSQAGNASASA
# B4: HC651 (peptide)
# chain: CATKLITWGAAGNASASA
# B5: HC203 (peptide)
# chain: CALYGNEGCGAGNASASA
# B6: FS-3063 (peptide)
# chain: CARRRRHPDDAGNASASA
# B7: FS-1785 (peptide)
# chain: CARRRRHPDEAGNASASA
# B8: FS-2404 (peptide)
# chain: CARRRRHAGEAGNASASA
# B9: HC1112 (peptide)
# chain: CARRHVGPGEAGNASASA
# B10: HC1214 (peptide)
# chain: CATDNLKCPCAGNASASA
# B11: HC1488 (peptide)
# chain: CATEEAIYQCAGNASASA
# B12: HC1063 (peptide)
# chain: CAQTLLFNILAGNASASA
# B13: HC1877 (peptide)
# chain: CATTSCSGSWAGNASASA
# B14: HC2336 (peptide)
# chain: CAEGPCHRPSAGNASASA
# B15: FS-3032 (peptide)
# chain: CARPYRCKIKAGNASASA
# B16: FS-1402 (peptide)
# chain: CARPFRYKRKAGNASASA
# B17: FS-338 (peptide)
# chain: CAIITRYKRKAGNASASA
# B18: FS-2499 (peptide)
# chain: CARPFRSFVPAGNASASA
# B19: HC767 (peptide)
# chain: CANSSPPVVPAGNASASA
# B20: HC1169 (peptide)
# chain: CAGVWRVDGIAGNASASA
# B21: HC1961 (peptide)
# chain: CANCTTPCSGAGNASASA
# B22: FS-1716 (peptide)
# chain: CARHRKNVDRAGNASASA
# B23: FS-2469 (peptide)
# chain: CARVARTVDRAGNASASA
# B24: FS-2356 (peptide)
# chain: CARPAREVDRAGNASASA
# B25: FS-3155 (peptide)
# chain: CARHARQASEAGNASASA
# B26: NG5 (peptide)
# chain: CAMKYEIASEAGNASASA
# B27: HC1167 (peptide)
# chain: CARGYKGVWRAGNASASA
# B28: FS-2210 (peptide)
# chain: CARHARFGKKAGNASASA
# B29: FS-1953 (peptide)
# chain: CARHARNVDRAGNASASA
# Target: furin, P09958
# Sequence (P09958 whole entry): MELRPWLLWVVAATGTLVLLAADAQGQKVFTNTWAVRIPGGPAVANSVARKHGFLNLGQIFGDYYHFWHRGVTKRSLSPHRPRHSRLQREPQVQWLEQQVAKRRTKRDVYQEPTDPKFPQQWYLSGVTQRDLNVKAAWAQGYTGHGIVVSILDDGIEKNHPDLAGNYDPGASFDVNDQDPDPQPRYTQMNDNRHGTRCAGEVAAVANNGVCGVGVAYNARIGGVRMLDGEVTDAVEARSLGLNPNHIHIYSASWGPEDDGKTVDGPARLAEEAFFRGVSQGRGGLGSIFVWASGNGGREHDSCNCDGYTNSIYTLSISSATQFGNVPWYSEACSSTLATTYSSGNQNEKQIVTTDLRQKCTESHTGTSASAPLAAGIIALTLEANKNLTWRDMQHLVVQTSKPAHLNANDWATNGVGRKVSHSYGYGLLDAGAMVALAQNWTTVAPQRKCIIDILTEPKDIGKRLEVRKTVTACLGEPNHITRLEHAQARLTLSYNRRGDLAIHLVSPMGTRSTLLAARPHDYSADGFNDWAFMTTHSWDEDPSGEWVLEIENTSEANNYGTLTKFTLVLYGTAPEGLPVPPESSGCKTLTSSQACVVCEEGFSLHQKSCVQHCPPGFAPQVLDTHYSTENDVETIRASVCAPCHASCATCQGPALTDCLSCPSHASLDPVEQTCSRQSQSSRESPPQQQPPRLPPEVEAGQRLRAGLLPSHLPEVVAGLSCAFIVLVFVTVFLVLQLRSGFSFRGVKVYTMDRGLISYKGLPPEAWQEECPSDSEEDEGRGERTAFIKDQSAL
# Test: furin cleavage Z-score vs untreated control; higher = more cleavage, active = 3.5 or more, inactive = 1 or less, 8 variable residues between constant flanks
# Summary of the method: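 Furin-free reactions served as the baseline for the cleavage Z-score, which is the log read count lowess-adjusted and scaled by median absolute deviation. Counts came from released DNA, adapter-tagged by PCR and sequenced. Purified furin had cut 8-mer peptides fused to a cDNA oligonucleotide on magnetic beads during 7.5, 15 or 30 min at 1:10 enzyme:substrate.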
# 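Note: purified furin at 1:10 enzyme:substrate in 50 mM HEPES pH 7.5.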
Sequence,furin cleavage Z-score (7.5 min),furin cleavage Z-score (15 min),furin cleavage Z-score (30 min)
B1,0.531 (inactive),0.331 (inactive),-1.23 (inactive)
B2,0.735 (inactive),-0.827 (inactive),0.525 (inactive)
B3,-0.199 (inactive),0.851 (inactive),0.49 (inactive)
B4,0.877 (inactive),-0.214 (inactive),-0.337 (inactive)
B5,-0.0812 (inactive),1.22,0.228 (inactive)
B6,3.1,4.81 (active),3.91 (active)
B7,5.6 (active),5.56 (active),4.6 (active)
B8,6.46 (active),4.9 (active),5.66 (active)
B9,-0.341 (inactive),-0.961 (inactive),-0.867 (inactive)
B10,0.631 (inactive),-2.12 (inactive),-1.25 (inactive)
B11,0.306 (inactive),-0.635 (inactive),1.07
B12,0.309 (inactive),-0.599 (inactive),0.404 (inactive)
B13,-0.56 (inactive),-0.299 (inactive),-0.313 (inactive)
B14,0.811 (inactive),0.167 (inactive),0.259 (inactive)
B15,-0.856 (inactive),-0.224 (inactive),1.6
B16,7.84 (active),8.54 (active),7.38 (active)
B17,6.56 (active),6.04 (active),6.05 (active)
B18,0.343 (inactive),1.12,0.335 (inactive)
B19,-0.356 (inactive),1.59,-0.293 (inactive)
B20,-0.937 (inactive),0.416 (inactive),-0.826 (inactive)
B21,-0.578 (inactive),-3.89 (inactive),1.28
B22,-0.386 (inactive),1.53,1.32
B23,5.8 (active),7.75 (active),8.43 (active)
B24,5.34 (active),5.29 (active),4.96 (active)
B25,1.74,4.48 (active),5.03 (active)
B26,-0.26 (inactive),-1.67 (inactive),0.146 (inactive)
B27,0.51 (inactive),0.617 (inactive),-0.00561 (inactive)
B28,0.851 (inactive),-1.52 (inactive),1.21
B29,6.92 (active),10.7 (active),9.36 (active)
